PubChem BioAssay (NCATS)
Results filed as inconclusive are left out. A call without a number means that no potency is given here. Calls of active or inactive are those of the source. Unless noted, calls come from the whole dose curve; as a rule, active = well fitted curve in the direction sought with a large enough effect; inconclusive = small, poorly fitted or top-dose-only effect, or another doubt; inactive = no such curve, though single readings can be large; an effect the other way counts as inactive or inconclusive.

Key:
[1] = target: Protein phosphatase 1D (Homo sapiens) (UniProt O15297); experiment: RapidFire Mass Spectrometry qHTS Assay for Modulators of WT P53-Induced Phosphatase 1 (WIP1) (AID 1347424);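 note: amount of dephosphorylated VEPPL-S-QETFS peptide product formed by WIP1; series mostly up to about 63 µM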
Method in brief: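 RapidFire mass spectrometry measured dephosphorylated peptide after 5 min room-temperature reaction of 2 uM VEPPL-pS-QETFS with 10 nM WIP1 (50 mM Tris-HCl pH 7.5, 30 mM MgCl2, 0.1 mM EGTA, BSA), following 1 hr compound preincubation; 1 uM isotope-labelled product standard.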

[2] = target: Protein phosphatase 1D (Homo sapiens) (UniProt O15297); experiment: Rhodamine-PBP qHTS Assay for Modulators of WT P53-Induced Phosphatase 1 (WIP1) (AID 1347425)
Method in brief: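 Read-out: Rhodamine-PBP fluorescence (ex 525/em 598 nm) for released Pi, read each minute for 11 min after adding 10 uM VEPPL-pS-QETFS; signal taken as f1 minus pre-substrate f0. Enzyme 5 nM WIP1 with 1 hr room-temperature compound preincubation.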

[3] = Primary qHTS for inhibitors of La Crosse Virus (LACV) - induced cell death in SH-SY5Y cells (AID 1508616);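 note: top concentration of the series differs between compounds; higher means more rescue of cells from virus-induced death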
Method in brief: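 Screening measures cell viability in LACV-infected SH-SY5Y cultures. Compound was added before virus (0.01 MOI), and ATP was detected by luminescence 6 days later.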

[4] = target: Calcium and integrin-binding protein 1 (Homo sapiens) (UniProt Q99828); experiment: Primary qHTS for Identification of Calcium Integrin Binding Protein 1 (CIB1) Competitor (AID 1508620);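 note: GST tagged CIB1 binding a fluorescein labelled alphaIIb integrin peptide tracer; top concentration of the series differs between compounds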
Method in brief: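 CIB1-GST (1 uM final) and compound incubated 15 min at room temperature before adding FITC-alphaIIb peptide tracer (100 nM final). Competition for binding read by fluorescence polarization (ex 480, em 540) after another 15 min at room temperature.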

[5] = Primary qHTS for small molecule stabilizers of the endoplasmic reticulum resident proteome: Secreted ER Calcium Modulated Protein (SERCaMP) assay (AID 1508630)
Method in brief: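 The SH-SY5Y reporter protocol was run at 3 concentrations up to 38.3 uM (primary) or 11 concentrations (follow-up): 16 h compound, 100 nM thapsigargin for 4 h, then extracellular luciferase luminescence.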

[6] = A High-Content qHTS Against Drug Library for the Identification of Small Molecules that Inhibit DYT1 Early Onset Primary Dystonia-Associated Cell Pathology (AID 1645839; calls by dose curve; note: series mostly up to about 46 µM)
Method in brief: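 High-content imaging quantified EGFP-TorsinA mislocalization in HEK293-derived cells inducibly expressing DYT1 mutant torsinA, after 48 h exposure to compound given together with tetracycline induction. Cell count served as a toxicity channel alongside %pathology.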

[7] = Primary qHTS for inhibitors of nuclear receptor binding SET domain protein 2 (NSD2) in an isogenic RCH-ACV NSD2 p.E1099K mutant (9B) (AID 1645876); note: nearly all actives have a fitted effect of over 70% in size; note: potency is the fitted concentration of half-maximal effect
[8] = Primary qHTS for inhibitors of nuclear receptor binding SET domain protein 2 (NSD2) in an RCH-ACV wild type WT cells (2C) (AID 1645877); note: nearly all actives have a fitted effect of over 70% in size; note: potency is the fitted concentration of half-maximal effect
[9] = target: Cytochrome P450 2C9 (Homo sapiens) (UniProt P11712); experiment: Cytochrome P450 family 2 subfamily C member 9 (CYP2C9) small molecule antagonists: luciferase biochemical (cell-free) qHTS assay (AID 1645842; active = well fitted curve in the direction sought with a large enough effect in the repeat runs; an effect the other way counts as inactive or inconclusive; note: nearly all actives have a fitted effect of over 55% in size; note: potency is the fitted concentration of half-maximal effect)
Method in brief: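 P450-Glo CYP2C9 system: proluciferin substrate with enzyme in mix containing 0.4% BSA, 10 min at room temperature, then NADPH regeneration solution added and incubated 1 h at 37C. Detection reagent stopped reaction; luminescence read after 20 min as RLU.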

[10] = target: Cytochrome P450 2D6 (Homo sapiens) (UniProt P10635); experiment: Cytochrome P450 family 2 subfamily D member 6 (CYP2D6) small molecule antagonists: luciferase biochemical (cell-free) qHTS assay (AID 1645840; active = well fitted curve in the direction sought with a large enough effect in the repeat runs; an effect the other way counts as inactive or inconclusive; note: nearly all actives have a fitted effect of over 55% in size; note: potency is the fitted concentration of half-maximal effect)
Method in brief: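 P450-Glo CYP2D6 system: proluciferin substrate converted by enzyme to luciferin, read by luminescence proportional to activity. Enzyme-substrate mix with compound 10 min at room temperature, then NADPH regeneration 1 h before detection reagent.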

Calcium and integrin-binding protein 1 (Homo sapiens), sequence (Q99828 whole entry, looked up): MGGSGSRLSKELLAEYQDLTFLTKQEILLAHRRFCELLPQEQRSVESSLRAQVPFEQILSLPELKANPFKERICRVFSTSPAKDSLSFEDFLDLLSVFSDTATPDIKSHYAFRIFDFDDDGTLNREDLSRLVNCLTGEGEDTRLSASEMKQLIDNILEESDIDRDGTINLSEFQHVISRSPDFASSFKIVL
Protein phosphatase 1D (Homo sapiens), sequence (O15297 whole entry, looked up): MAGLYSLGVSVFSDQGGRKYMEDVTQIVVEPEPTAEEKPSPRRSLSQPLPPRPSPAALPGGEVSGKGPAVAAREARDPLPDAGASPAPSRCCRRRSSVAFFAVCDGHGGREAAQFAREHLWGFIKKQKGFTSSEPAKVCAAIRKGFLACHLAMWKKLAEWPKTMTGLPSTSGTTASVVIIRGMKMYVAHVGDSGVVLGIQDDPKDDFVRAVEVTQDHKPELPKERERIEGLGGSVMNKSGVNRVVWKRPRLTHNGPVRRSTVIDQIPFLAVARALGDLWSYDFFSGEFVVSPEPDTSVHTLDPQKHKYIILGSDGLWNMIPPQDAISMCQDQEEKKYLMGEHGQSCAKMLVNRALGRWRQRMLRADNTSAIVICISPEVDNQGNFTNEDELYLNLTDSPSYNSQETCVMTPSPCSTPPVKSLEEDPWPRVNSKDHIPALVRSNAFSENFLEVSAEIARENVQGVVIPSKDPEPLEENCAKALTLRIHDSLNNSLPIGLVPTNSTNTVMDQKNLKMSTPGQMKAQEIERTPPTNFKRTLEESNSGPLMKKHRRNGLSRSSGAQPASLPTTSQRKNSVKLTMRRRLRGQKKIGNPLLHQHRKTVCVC
Cytochrome P450 2C9 (Homo sapiens), sequence (P11712 whole entry, looked up): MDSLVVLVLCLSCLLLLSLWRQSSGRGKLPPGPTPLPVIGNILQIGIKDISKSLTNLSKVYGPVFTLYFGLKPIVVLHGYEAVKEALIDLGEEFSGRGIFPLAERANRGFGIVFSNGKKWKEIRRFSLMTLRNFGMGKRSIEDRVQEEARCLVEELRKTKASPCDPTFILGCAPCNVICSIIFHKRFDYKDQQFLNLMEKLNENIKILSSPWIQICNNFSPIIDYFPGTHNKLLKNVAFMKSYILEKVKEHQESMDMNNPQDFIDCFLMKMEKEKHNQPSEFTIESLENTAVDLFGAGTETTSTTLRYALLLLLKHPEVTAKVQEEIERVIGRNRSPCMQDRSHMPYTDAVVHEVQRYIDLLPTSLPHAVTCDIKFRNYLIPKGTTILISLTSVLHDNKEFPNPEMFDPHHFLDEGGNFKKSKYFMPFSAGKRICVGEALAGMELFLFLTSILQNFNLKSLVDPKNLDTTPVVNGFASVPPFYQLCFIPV
Cytochrome P450 2D6 (Homo sapiens), sequence (P10635 whole entry, looked up): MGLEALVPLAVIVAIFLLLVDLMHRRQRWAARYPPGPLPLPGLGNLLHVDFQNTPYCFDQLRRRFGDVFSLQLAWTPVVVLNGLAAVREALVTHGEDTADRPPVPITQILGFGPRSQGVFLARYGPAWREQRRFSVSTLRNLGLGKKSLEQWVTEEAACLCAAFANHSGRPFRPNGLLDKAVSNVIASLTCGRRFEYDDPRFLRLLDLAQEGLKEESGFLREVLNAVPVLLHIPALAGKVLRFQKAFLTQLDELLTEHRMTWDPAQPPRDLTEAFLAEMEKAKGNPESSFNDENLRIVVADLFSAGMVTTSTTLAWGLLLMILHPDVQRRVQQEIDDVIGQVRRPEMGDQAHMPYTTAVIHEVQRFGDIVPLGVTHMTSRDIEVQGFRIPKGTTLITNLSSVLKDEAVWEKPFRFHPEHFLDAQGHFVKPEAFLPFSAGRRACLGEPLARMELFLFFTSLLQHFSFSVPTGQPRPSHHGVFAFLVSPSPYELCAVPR

Question: For O=C(NCCc1c[nH]c2ccccc12)c1cccnc1, which Potency [1] is on record?
Answer: Its Potency is “inactive”.

Question: What about the outcome [2] of the same molecule?
Answer: Its outcome is “inactive”.

Question: And the outcome [3]?
Answer: The outcome was “inactive”.

Question: What about the Potency [4] of the same molecule?
Answer: Its Potency is “inactive”.

Question: What about the Potency [5] of the same molecule?
Answer: The Potency was “inactive”.

Question: And the Potency [6]?
Answer: The Potency was “inactive”.

Question: What about the Potency [7] of the same molecule?
Answer: The Potency was “inactive”.

Question: What about the Potency [8] of the same molecule?
Answer: The Potency was “inactive”.

Question: Which results are given for CCCCCCCCCCCCSCCOCCO?
Answer: Potency [1]: inactive; outcome [2]: inactive; outcome [3]: inactive; Potency [4]: inactive; Potency [5]: inactive; Potency [6]: inactive; Potency [9]: 12.3 µM (active); Potency [7]: inactive; Potency [8]: inactive

Question: Which results are given for Cc1cc(NS(=O)(=O)c2ccc(N)cc2)nc(C)n1?
Answer: Potency [1]: inactive; outcome [2]: inactive; outcome [3]: inactive; Potency [4]: inactive; Potency [5]: inactive; Potency [6]: inactive; Potency [9]: inactive; Potency [7]: inactive; Potency [8]: inactive

Question: Which Potency [1] does the source give for NC(=S)N/N=C/c1cccnc1 here?
Answer: Its Potency is “inactive”.

Question: What about the outcome [2] of the same molecule?
Answer: Its outcome is “inactive”.

Question: And the outcome [3]?
Answer: The outcome was “inactive”.

Question: And the Potency [4]?
Answer: The Potency was “inactive”.

Question: What about the Potency [5] of the same molecule?
Answer: Its Potency is “inactive”.

Question: And the Potency [6]?
Answer: The Potency was “inactive”.

Question: What about the Potency [9] of the same molecule?
Answer: Its Potency is “inactive”.

Question: And the Potency [7]?
Answer: Its Potency is “inactive”.

Question: What about the Potency [8] of the same molecule?
Answer: Its Potency is “inactive”.

Question: Which Potency [1] does the source give for CCOC(=O)c1c(N)sc2c1CCN(Cc1ccccc1)C2 here?
Answer: Its Potency is “inactive”.

Question: And the outcome [2]?
Answer: Its outcome is “inactive”.

Question: And the outcome [3]?
Answer: Its outcome is “inactive”.

Question: And the Potency [4]?
Answer: The Potency was “inactive”.

Question: And the Potency [5]?
Answer: Its Potency is “inactive”.

Question: What about the Potency [6] of the same molecule?
Answer: Its Potency is “inactive”.

Question: And the Potency [9]?
Answer: Its Potency is 8.71 µM (active).

Question: What about the Potency [7] of the same molecule?
Answer: Its Potency is 16.8 µM (active).

Question: Which results are given for O=C(O)CCC(=O)Nc1ccc(S(=O)(=O)Nc2nccs2)cc1?
Answer: Potency [1]: inactive; outcome [2]: inactive; outcome [3]: inactive; Potency [4]: inactive; Potency [5]: inactive; Potency [6]: inactive; Potency [7]: inactive; Potency [8]: inactive

Question: Which results are given for Cc1ccc(-c2ncc(Cl)cc2-c2ccc(S(C)(=O)=O)cc2)cn1?
Answer: Potency [1]: inactive; outcome [2]: inactive; outcome [3]: inactive; Potency [4]: inactive; Potency [5]: inactive; Potency [6]: inactive; Potency [9]: inactive; Potency [7]: inactive; Potency [8]: inactive

Question: Which Potency [1] does the source give for O=[N+]([O-])c1cccc(S(=O)(=O)NCCNS(=O)(=O)c2cccc([N+](=O)[O-])c2)c1 here?
Answer: Its Potency is “inactive”.

Question: And the outcome [2]?
Answer: Its outcome is “inactive”.

Question: And the outcome [3]?
Answer: The outcome was “inactive”.

Question: What about the Potency [4] of the same molecule?
Answer: The Potency was “inactive”.

Question: And the Potency [5]?
Answer: Its Potency is “inactive”.

Question: And the Potency [6]?
Answer: Its Potency is “inactive”.

Question: And the Potency [7]?
Answer: Its Potency is “inactive”.

Question: And the Potency [8]?
Answer: The Potency was “inactive”.

Question: With C/C=C/C=N/NC(=O)c1ccncc1 as the molecule, how does the Potency [1] read?
Answer: The Potency was “inactive”.

Question: And the outcome [2]?
Answer: The outcome was “inactive”.

Question: And the outcome [3]?
Answer: Its outcome is “inactive”.

Question: And the Potency [4]?
Answer: The Potency was “inactive”.

Question: And the Potency [5]?
Answer: Its Potency is “inactive”.

Question: What about the Potency [6] of the same molecule?
Answer: Its Potency is “inactive”.

Question: What about the Potency [7] of the same molecule?
Answer: The Potency was “inactive”.

Question: For COc1ccccc1N1CCN(CCCCNC(=O)c2ccc(-c3ccc(C(C)=O)cc3)cc2)CC1, which Potency [1] is on record?
Answer: Its Potency is “inactive”.

Question: What about the outcome [2] of the same molecule?
Answer: Its outcome is “inactive”.

Question: What about the outcome [3] of the same molecule?
Answer: The outcome was “inactive”.

Question: And the Potency [4]?
Answer: Its Potency is “inactive”.

Question: And the Potency [5]?
Answer: The Potency was “inactive”.

Question: And the Potency [6]?
Answer: Its Potency is “inactive”.

Question: And the Potency [9]?
Answer: The Potency was “inactive”.

Question: And the Potency [7]?
Answer: The Potency was “inactive”.

Question: With CCOC(=O)c1ccc(N)cc1 as the molecule, how does the Potency [1] read?
Answer: The Potency was “inactive”.

Question: What about the outcome [2] of the same molecule?
Answer: Its outcome is “inactive”.

Question: And the outcome [3]?
Answer: Its outcome is “inactive”.

Question: And the Potency [4]?
Answer: Its Potency is “inactive”.

Question: What about the Potency [5] of the same molecule?
Answer: The Potency was “inactive”.

Question: And the Potency [10]?
Answer: Its Potency is “inactive”.

Question: What does the source list for CNCCc1ccccn1?
Answer: Potency [1]: inactive; outcome [2]: inactive; outcome [3]: inactive; Potency [4]: inactive; Potency [5]: inactive; Potency [6]: inactive; Potency [9]: inactive; Potency [7]: inactive; Potency [8]: inactive

Question: Which results are given for CCO[C@@H]1O[C@H](C(COCc2ccccc2)OCc2ccccc2)[C@H](OCc2ccccc2)[C@H]1O (stereo partly specified)?
Answer: Potency [1]: inactive; outcome [2]: inactive; outcome [3]: inactive; Potency [4]: inactive; Potency [5]: inactive; Potency [10]: 11 µM (active); Potency [9]: 3.09 µM (active); Potency [7]: 23.7 µM (active); Potency [8]: 21.1 µM (active)

Question: Which Potency [1] does the source give for CCCCCN=C(N)N/N=C/c1c[nH]c2ccc(OC)cc12 here?
Answer: Its Potency is “inactive”.

Question: What about the outcome [2] of the same molecule?
Answer: Its outcome is “inactive”.

Question: And the outcome [3]?
Answer: The outcome was “inactive”.

Question: And the Potency [4]?
Answer: Its Potency is “inactive”.

Question: And the Potency [5]?
Answer: Its Potency is “inactive”.

Question: What about the Potency [10] of the same molecule?
Answer: The Potency was 0.219 µM (active).

Question: And the Potency [9]?
Answer: The Potency was “inactive”.

Question: And the Potency [7]?
Answer: Its Potency is 7.5 µM (active).

Question: What about the Potency [8] of the same molecule?
Answer: Its Potency is 4.73 µM (active).
